Among the data in PubChem BioAssay (NCATS) are Potency and activation values, retold here.

A number with no mark means an inactive call. Inconclusive results are not listed. Active and inactive are the calls of the source. Unless noted, calls follow the shape of the dose curve; as a rule, active = well fitted curve in the direction sought with a large enough effect; inconclusive = small, poorly fitted or top-dose-only effect, or another doubt; inactive = no such curve, though single readings can be large; an effect the other way counts as inactive or inconclusive.

Assay [1] has as its target Voltage-gated inwardly rectifying potassium channel KCNH2 (Homo sapiens) (UniProt Q12809). Put plainly: qHTS Assay for Small Molecule Inhibitors of the Human hERG Channel Activity (AID 588834).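 Also: lower thallium flux fluorescence means stronger hERG block; nearly all actives have a fitted effect of over 50% in size.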 Also: potency is read from the fitted curve at half-maximal effect. The settings on record: U2OS BacMam hERG, FluxOR thallium flux fluorescence; series mostly up to 46.1 µM. The method, boiled down: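 Blockade is seen as reduced FluxOR thallium-flux fluorescence in U2OS cells expressing hERG from a BacMam construct, in Opti-MEM with 2% FCS. Concentration-response data fitted to the Hill equation for AC50.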

A short description of assay [2]: qHTS of Trypanosoma Brucei Inhibitors: LOPAC Validation (AID 624147). Also: 0% is about no effect. The settings on record: purified enzyme assay, luminescence, 45 min; series mostly up to 57.5 µM. The method, boiled down: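 Readout: single end-point luminescence (Kinase-Glo Plus, 10 min). Reaction conditions were TbPYK/substrate plus 130 uM ADP, 45 min at RT, pH 7.2 TEA buffer. No-enzyme wells served as controls, and data were normalized before concentration-response fitting.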

Assay [3] has as its target Glucagon-like peptide 1 receptor (Homo sapiens) (UniProt P43220). Kind of assay: qHTS of GLP-1 Receptor Agonists: LOPAC Validation (AID 624148).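 Also: 0% is about no effect; higher luminescence signal means agonism.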 The conditions noted are these: GLP-1R agonist cell assay; series mostly up to 46.1 µM. Summed up:
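HEK293 cells stably co-expressing GLP-1R and a cAMP-responsive luciferase reporter, plated 12 hours before compound, then incubated 4-6 hr at 37 deg C. Luminescence read 12 min after detection reagent.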
For orientation: Quantitative high-throughput screening tests each substance at several concentrations.

Assay [4] can be described thus: qHTS of Nrf2 Activators: LOPAC Validation (AID 624149). Also: 0% is about no effect. The settings on record: Nrf2/ARE reporter cell assay; series mostly up to 46.1 µM. The method, boiled down:
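AREc32 cells carrying an ARE-driven firefly luciferase were grown overnight in OPTI-MEM with 5% FBS, then exposed to compounds for 24 hr at 37 deg C. Luciferase signal was read after 30 min with Steady-Glo at RT.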

Assay [5] can be described thus: HTS Assay for Allosteric Antagonists of the Human D2 Dopamine Receptor: Hit Validation in HTRF (AID 624455).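 Also: stable D1 dopamine receptor cell line scored for blocking the D1 response; % is scaled to controls: 0 for no effect and ±100 for the full control effect.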 The conditions noted are these: Cells stably expressing D1 dopamine receptor, inhibition mode; series mostly up to 46.1 µM. The method, boiled down:
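Hits were examined in an HTRF assay using cells stably expressing the D1 dopamine receptor, scoring inhibition of the D1-mediated response. The preceding primary screen tracked calcium flux after an EC80 dopamine addition in force-coupled, inducible Hek293 Trex D2 cells.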

The nature of assay [6]: qHTS assay for small molecule agonists of the antioxidant response element (ARE) signaling pathway (AID 651741; active = well fitted activation curve with a large enough effect in the signal ratio; the % refers to the signal ratio; also: potency is read from the fitted curve at half-maximal effect). The conditions noted are these: HepG2 ARE-bla reporter, beta-lactamase FRET ratio, 16 h; series mostly up to 96 µM. The method, boiled down: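 HepG2 ARE-bla cells plated at 2,000 cells/well and incubated 5 h at 37 C/5% CO2 received 23 nL compound in DMSO. After 16 h at 37 C, LiveBLAzer B/G FRET substrate was applied for 2 h at room temperature and fluorescence read.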

The nature of assay [7]: qHTS assay for small molecule activators of the p53 signaling pathway (AID 651743; active = well fitted activation curve with a large enough effect in the signal ratio, not every such curve was filed as active; the % refers to the signal ratio; also: % of control where 0% means no effect). The conditions noted are these: HCT-116 p53RE-bla, beta-lactamase FRET ratio, 16 h; stronger effect = higher value. Summed up:
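HCT-116 p53RE-bla, 4,000 cells/well; 5 h settle; cpd/DMSO 16 h, 37 C; LiveBLAzer B/G 2 h RT; fluorescence intensity.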

Assay [8] in a line: qHTS assay for small molecule activators of the nuclear factor-kappa B (NF-kB) signaling pathway (AID 651749; active = well fitted activation curve with a large enough effect in the signal ratio; the % refers to the signal ratio; also: % of control where 0% means no effect). The conditions noted are these: NF-kB-bla ME-180 cells, beta-lactamase FRET ratio, 16 h; stronger effect = higher value. Summed up:
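Incubation lasted 16 hr at 37C in 5% CO2 after 23 nL compound addition to ME-180 NF-kB-bla cells. Activation appears as beta-lactamase-mediated FRET loss.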

Assay [9] is described as follows: qHTS assay for environmental chemicals that activate the Aryl hydrocarbon Receptor (AhR) signaling pathway (AID 651777). Also: % of control where 0% means no effect; nearly all actives have a fitted effect of over 15% in size. The conditions noted are these: 1A2-DRE human hepatoma cells, luciferase, 24 h; stronger effect = higher value. The method, boiled down: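 Reporter gene assay: hepatoma cells with DRE/CYP1A2-luciferase, 24 hr compound incubation at 37 C, 5% CO2, luminescence after One-Glo (30 min, RT).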

For assay [10], the target named is Peroxisome proliferator-activated receptor alpha (Homo sapiens) (UniProt Q07869). Put plainly: qHTS assay for small molecule agonists of the peroxisome proliferator-activated receptor alpha (PPARalpha) signaling pathway (AID 651778). Also: potency is read from the fitted curve at half-maximal effect. The settings on record: PathHunter PPARalpha complementation, chemiluminescence, 6 h; max response: stronger effect = higher value. The method, boiled down: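 Enzyme-fragment complementation assay in which ligand-bound PPARalpha translocates and forms an active enzyme that generates chemiluminescence. Cells were plated overnight, exposed to compound for 6 hr at 37 C, and then given detection reagent for 60 min at room temperature.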
Chain of Peroxisome proliferator-activated receptor alpha (Homo sapiens) (Q07869 whole entry, looked up, the tested form may be a part): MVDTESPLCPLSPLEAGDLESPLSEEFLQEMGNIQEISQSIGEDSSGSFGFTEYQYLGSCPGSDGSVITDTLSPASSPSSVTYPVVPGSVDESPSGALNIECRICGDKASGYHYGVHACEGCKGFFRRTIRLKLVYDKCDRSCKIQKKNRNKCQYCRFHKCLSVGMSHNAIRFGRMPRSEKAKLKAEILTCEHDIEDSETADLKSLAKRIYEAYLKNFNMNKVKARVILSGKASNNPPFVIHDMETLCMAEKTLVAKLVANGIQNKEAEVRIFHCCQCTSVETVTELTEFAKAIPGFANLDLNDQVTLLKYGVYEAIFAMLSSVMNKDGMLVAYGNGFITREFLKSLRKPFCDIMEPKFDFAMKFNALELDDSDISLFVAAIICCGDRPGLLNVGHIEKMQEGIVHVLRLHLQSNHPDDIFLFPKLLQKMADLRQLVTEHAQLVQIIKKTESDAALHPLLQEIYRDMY

Chain of Voltage-gated inwardly rectifying potassium channel KCNH2 (Homo sapiens) (Q12809 whole entry, looked up): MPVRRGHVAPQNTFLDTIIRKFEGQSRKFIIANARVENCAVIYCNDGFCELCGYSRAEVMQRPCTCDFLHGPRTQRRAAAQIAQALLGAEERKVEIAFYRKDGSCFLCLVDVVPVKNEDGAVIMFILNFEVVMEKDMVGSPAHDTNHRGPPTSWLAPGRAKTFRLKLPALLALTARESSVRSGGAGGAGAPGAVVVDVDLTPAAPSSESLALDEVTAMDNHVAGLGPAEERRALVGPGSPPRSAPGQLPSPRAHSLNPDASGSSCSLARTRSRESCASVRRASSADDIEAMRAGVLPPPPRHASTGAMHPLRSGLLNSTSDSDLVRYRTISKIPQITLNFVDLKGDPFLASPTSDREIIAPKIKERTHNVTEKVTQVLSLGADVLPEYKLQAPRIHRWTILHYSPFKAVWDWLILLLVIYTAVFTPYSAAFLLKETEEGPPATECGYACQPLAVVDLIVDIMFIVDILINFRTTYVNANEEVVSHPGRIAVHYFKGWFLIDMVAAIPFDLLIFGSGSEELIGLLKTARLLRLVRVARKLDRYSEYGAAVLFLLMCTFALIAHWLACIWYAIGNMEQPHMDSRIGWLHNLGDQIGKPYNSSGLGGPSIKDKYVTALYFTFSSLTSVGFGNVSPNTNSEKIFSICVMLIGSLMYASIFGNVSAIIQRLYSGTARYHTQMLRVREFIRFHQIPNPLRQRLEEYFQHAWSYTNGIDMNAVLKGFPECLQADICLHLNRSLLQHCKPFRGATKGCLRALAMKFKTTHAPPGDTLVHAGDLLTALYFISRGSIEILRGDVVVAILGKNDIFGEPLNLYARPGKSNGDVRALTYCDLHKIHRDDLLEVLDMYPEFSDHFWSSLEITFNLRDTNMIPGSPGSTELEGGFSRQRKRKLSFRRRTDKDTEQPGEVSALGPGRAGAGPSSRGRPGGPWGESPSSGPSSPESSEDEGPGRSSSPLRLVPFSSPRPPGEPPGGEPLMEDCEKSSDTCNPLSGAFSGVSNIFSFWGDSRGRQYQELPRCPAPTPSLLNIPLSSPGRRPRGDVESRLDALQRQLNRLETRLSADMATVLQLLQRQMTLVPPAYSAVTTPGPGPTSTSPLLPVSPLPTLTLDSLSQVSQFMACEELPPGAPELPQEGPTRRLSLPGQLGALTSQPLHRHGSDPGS
Chain of Glucagon-like peptide 1 receptor (Homo sapiens) (P43220 whole entry, looked up): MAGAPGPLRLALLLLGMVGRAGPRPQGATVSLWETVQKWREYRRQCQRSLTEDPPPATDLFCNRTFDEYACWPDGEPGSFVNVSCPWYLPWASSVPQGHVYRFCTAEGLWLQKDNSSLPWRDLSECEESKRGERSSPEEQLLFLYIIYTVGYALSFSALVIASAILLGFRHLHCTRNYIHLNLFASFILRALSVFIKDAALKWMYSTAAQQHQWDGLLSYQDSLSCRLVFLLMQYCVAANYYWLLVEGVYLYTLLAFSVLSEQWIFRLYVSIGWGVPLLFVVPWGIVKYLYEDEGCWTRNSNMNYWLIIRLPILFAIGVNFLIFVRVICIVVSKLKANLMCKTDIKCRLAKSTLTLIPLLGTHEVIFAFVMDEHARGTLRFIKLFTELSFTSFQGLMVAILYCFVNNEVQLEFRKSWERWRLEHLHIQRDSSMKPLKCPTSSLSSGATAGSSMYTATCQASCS

Turning to `O=C(O)/C(=C/c1c(C(=O)O)[nH]c2cc(Cl)cc(Cl)c12)c1ccccc1`, the Potency entry in assay [1], in assay [2], in assay [3], in assay [4] and in [5] was “inactive” in each case.

In the case of `CC(C)Cn1c(=O)n(C)c(=O)c2[nH]cnc21`, the Potency entry in assay [1], in [2], in assay [3], in assay [4] and in assay [5] was “inactive” each time.

For the compound `C=C1C(=O)O[C@@H]2[C@H]3O[C@]3(C)CCC=C(C)CC[C@@H]12`, the Potency entry in assay [1], in assay [2], in assay [3] and in assay [5] was “inactive” in each case.

`Fc1ccc(CN(C2=NCCN2)c2c(Cl)cccc2Cl)cc1`: in [1], the Potency was 10 µM (active). Besides, the Potency entry in [2], in [3], in [4] and in assay [5] was “inactive” in each case.

Consider `NC1CCN(O)C1=O` (stereo not drawn), for which the Potency result in [1], in assay [2], in assay [3], in assay [4] and in assay [5] was “inactive” throughout.

Take `O=C1C2C=CC=CC2=NC(=S)N1CCN1CCC(=C(c2ccc(F)cc2)c2ccc(F)cc2)CC1` (stereo not drawn): the Potency in [1] was 0.316 µM (active). In addition, the Potency result in assay [2], in assay [3], in [4] and in [5] was “inactive” throughout.

Consider `c1ccc(CN2CCC3(CCCc4ccccc43)CC2)cc1`, for which, in assay [1], the Potency was 3.98 µM (active). Further, the Potency entry in assay [2], in [3], in [4] and in assay [5] was “inactive” each time.

Regarding `NOCC(=O)O`, the Potency entry in assay [1], in [2], in [3] and in assay [4] was “inactive” in each case.

Regarding `COc1cc(CC(=O)O)ccc1O`, the Potency entry in [1], in assay [2], in assay [3], in [4] and in assay [5] was “inactive” in each case.

With `O=C(O)c1ccccc1Nc1cccc(OCc2ccc3ccccc3n2)c1`, the Potency result in assay [1], in assay [2], in [3], in [4] and in assay [5] was “inactive” throughout.

`NC(C(=O)N[C@@H]1C(=O)N2C(C(=O)O)=C(Cl)CS[C@H]12)c1ccccc1` (stereo partly drawn): the Potency entry in [1], in assay [2], in assay [4] and in assay [5] was “inactive” in each case.

In the case of `COc1ccc2c(c1)c(CC(=O)O)c(C)n2Cc1ccc(Cl)cc1`, the Potency result in [1], in assay [2], in assay [3], in assay [4] and in assay [5] was “inactive” in each case.

As to `CCCn1c(=O)c2c(ncn2C)n(CCC)c1=O`, the Potency result in [1], in assay [2], in assay [3], in [4] and in assay [5] was “inactive” each time.

Turning to `Nc1ncnc2c1ncn2C1CCCC1`, the Potency result in [1], in [2], in [3], in assay [4] and in [5] was “inactive” in each case.

On to `CCCCC[C@H](CC(=O)NO)C(=O)N[C@H](C(=O)N1CCC[C@H]1CO)C(C)C`, for which the Potency result in assay [1], in assay [2], in assay [3] and in [5] was “inactive” throughout.

For `CCCc1c(OCCCOc2ccc(OCC(=O)O)cc2)ccc(C(C)=O)c1O`, the Potency entry in assay [1], in assay [2], in assay [3], in [4] and in [5] was “inactive” in each case. Moreover, the Potency in assay [6] was 54.5 µM (active); in assay [10], 11.2 µM (active). The activation is 16.9% in assay [7], -3.53% in assay [8] and 0.459% in [9].

For the compound `O=C1Cc2c([nH]c3ccc(Br)cc23)-c2ccccc2N1`, the Potency result in [1], in [2], in [3] and in assay [5] was “inactive” each time.

With `N#CC(C#N)=C(N)/C(C#N)=C/c1ccc(O)cc1`, the Potency entry in [1], in assay [2], in [3], in assay [4] and in assay [5] was “inactive” each time.

Regarding `NCCCCN=C(N)N`, the Potency result in assay [1], in [2], in assay [3], in assay [4] and in assay [5] was “inactive” throughout.

Regarding `CC(N)(Cc1ccc(O)c(O)c1)C(=O)O` (stereo not drawn), the Potency entry in assay [1], in assay [2], in assay [3], in assay [4] and in assay [5] was “inactive” throughout.

On to `NC1CONC1=O` (stereo not drawn), for which the Potency result in assay [1], in [2], in [3], in assay [4] and in assay [5] was “inactive” in each case.

Regarding `NC(N)=N[C@@H](CCC(=O)O)C(=O)O`, the Potency entry in assay [1], in assay [2], in assay [3], in assay [4] and in assay [5] was “inactive” each time.

Turning to `CSC(N)=NCCC[C@H](N)C(=O)O`, the Potency result in [1], in assay [2], in assay [3], in assay [4] and in [5] was “inactive” each time.

As to `N[C@H](C(=O)O)c1cc(O)cc(O)c1`, the Potency entry in assay [1], in [2], in [3], in [4] and in assay [5] was “inactive” throughout.

With `CC(=O)O[C@H]1CC2(C)[C@@H](C[C@@H](O)[C@H]3[C@@]4(C)CC[C@@H](O)[C@@H](C)[C@@H]4CC[C@@]32C)C1=C(CCC=C(C)C)C(=O)O` (stereo partly drawn), the Potency result in [1], in assay [2], in assay [3] and in assay [5] was “inactive” each time.

For the compound `C=CCN1CCc2c(cc(O)c(O)c2Br)[C@@H](c2ccccc2)C1`, the Potency in assay [1] was 7.08 µM (active). Also, the Potency entry in assay [2], in assay [3] and in assay [4] was “inactive” in each case.
